Screening results from PubChem BioAssay.
The list is not random: actives were taken first. Their share in the collection is about 2.8%.
ERb coact inh = ER-beta (human) coactivator binding inhibition | Q92731 | TR-FRET ER-beta LBD / SRC1-Cy5 peptide binding; receptor agonist-loaded with 1 µM estradiol | inhibition, % at 25.6 µM | 86,000 tested, 1.3% active;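 active = compounds whose percent inhibition of the receptor-coactivator binding signal exceeds about 50% in the single-dose screen, limit read from the data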;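 also: 0% = receptor plus peptide wells without compound and 100% = peptide-only wells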
Target sequence (Q92731 whole entry, looked up, the tested form may be a part): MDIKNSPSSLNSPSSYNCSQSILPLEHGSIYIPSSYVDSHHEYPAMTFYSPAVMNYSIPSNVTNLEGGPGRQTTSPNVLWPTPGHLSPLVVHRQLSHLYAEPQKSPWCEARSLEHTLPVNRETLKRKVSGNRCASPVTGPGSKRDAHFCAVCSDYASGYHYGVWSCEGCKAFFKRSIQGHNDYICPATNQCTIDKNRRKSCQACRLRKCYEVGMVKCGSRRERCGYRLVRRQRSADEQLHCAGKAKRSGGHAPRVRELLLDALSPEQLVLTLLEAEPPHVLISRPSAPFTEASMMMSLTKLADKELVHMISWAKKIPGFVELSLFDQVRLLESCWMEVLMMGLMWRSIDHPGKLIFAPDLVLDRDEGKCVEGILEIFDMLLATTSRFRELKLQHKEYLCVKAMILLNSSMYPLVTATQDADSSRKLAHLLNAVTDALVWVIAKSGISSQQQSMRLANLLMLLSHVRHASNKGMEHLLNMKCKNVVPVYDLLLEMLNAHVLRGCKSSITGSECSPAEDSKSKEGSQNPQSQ
ERa coact inh = ER-alpha (human) coactivator binding inhibition; P03372; TR-FRET ER-alpha LBD / SRC-1 peptide, estradiol-bound; inhibition, % at 25.6 µM; 86,000 tested, 1.7% active; AID 629; in the data active = inhibition above about 50%;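 also: 0% = receptor plus peptide control and 100% = peptide only without receptor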
ERa coact pot = ER-alpha (human) coactivator binding potentiation; TR-FRET ERalpha-LBD/SRC-Cy5 coactivator binding, 2 h; 100 = basal binding, no effect; 86,000 tested, 1.3% active; coactivator binding (% of control), % at 25.6 µM; P03372; in the data active = activity above about 200%;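 also: binding measured in presence of low estradiol as agonist stimulus; 0% = peptide alone without receptor and 100% = receptor with peptide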
EphB4 ephrin blk = antagonists of human EphB4-ephrin-B2 interaction; P54760; EphB4 LBD / TNYL-RAW-Alexa532 peptide, fluorescence polarization; inhibition, % at 7 µM; 97,000 tested, 0.15% active;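 active = inhibition above the screen-wide mean inhibition plus 3 SD, cut at about 15% in these data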;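 also: 0% = DMSO wells and 100% = excess unlabeled TNYL-RAW peptide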
Numbers without * were called inactive; / = no result given; + = active, no number; [ ] = another dose, or the depositor's remark.

SMILES	ERb coact inh	ERa coact inh	ERa coact pot	EphB4 ephrin blk
CCCc1cc(=O)oc2cc(OCC(=O)N3CCc4ccccc43)ccc12	20.3	11.6	335.0*[fluorescence artefact?]	-4.3
CCCCn1c(SCC(=O)NCc2ccco2)nc2c(sc3ccccc32)c1=O	19.2	19.4	120.5	-1.5
COC(=O)c1ccc(S(=O)(=O)N(Cc2cc3cc4c(cc3[nH]c2=O)OCO4)C2CCCCC2)cc1	-3.9	4.1	306.1*	/
CCCc1cc2c(=O)c(-c3ccccn3)c(C)oc2cc1O	17.1	11.7	86.6	/
CCCCCOCC(O)CCC(=O)NN (stereo not given)	/	/	/	-5.8
C=CCn1c(-c2ccc(S(=O)(=O)N3CCOCC3)cc2)csc1=Nc1ccccc1	-25.4	-7.0	214.8*	6.2
O=C(Cc1cccs1)Nc1nncs1	56.0*	38.8	64.1	-4.1
CCCCc1cc(=O)oc2cc(OCC(=O)N3CCc4ccccc43)ccc12	15.5	17.6	200.4*	3.7
Cc1cc(C(=O)CSc2nc3ccccc3c(=O)n2C)c(C)n1Cc1ccc2c(c1)OCO2	-7.0	-23.2	+[fluorescence artefact?]	-2.7
COc1ccc(CNC(=O)c2cc(-c3cccs3)on2)cc1	51.3*[fluorescence artefact?]	75.8*	156.2	4.1
Cn1ccnc1SCC(=O)Nc1sccc1C#N	39.2	66.8*[fluorescence artefact?]	43.0	-0.5
COc1ccc(CCN(C(=O)c2cccc(F)c2)C2CC(=O)N(c3ccc(OC)cc3)C2=O)cc1 (stereo not given)	/	/	/	-4.0
CS(=O)(=O)N(CCc1ccccc1)CC(=O)N1CCN(c2ccc(F)cc2)CC1	-7.7	-2.0	92.7	-4.6
CCOC(=O)c1ccc(NC(=O)CN(Cc2ccc(Cl)cc2)S(C)(=O)=O)cc1	2.4	-6.5	106.4	-2.9
COCCOC(=O)c1c(C)oc2ccc(NS(=O)(=O)c3ccc(C(=O)O)cc3)cc12	53.7*[fluorescence artefact?]	39.0	49.2	/
CC12CCC(C(=O)N3CCN(Cc4ccccc4)CC3)(OC1=O)C2(C)C (stereo not given)	15.9	12.9	83.6	3.3
O=C(CCCSc1nc(-c2ccco2)cc(C(F)(F)F)n1)Nc1ccc2c(c1)OCO2	-11.1	-8.5	97.9	4.1
O=C(/C=C/c1ccccc1)N/C(=C/c1ccccc1)C(=O)N1CCCCC1	/	/	/	1.2
CC1(C)Cc2ccccc2C(=O)N1	18.1	-0.8	131.6	9.2
COc1c(C)cccc1C(=O)NC(=S)Nc1ccc2c(c1)Cc1ccccc1-2	5.8	-0.5	245.0*[fluorescence artefact?]	4.0
O=C(Nc1ccccc1)c1ccc(N2CCN(c3ccccc3)CC2)c(S(=O)(=O)N2CCOCC2)c1	25.7	31.4	405.4*[fluorescence artefact?]	3.6
O=C(Nc1cc(C(F)(F)F)ccc1-n1cncn1)c1ccc(-c2ccccc2)cc1	-5.3	1.2	108.1	2.0
Cc1cccc(C)c1N1CCN(c2nc(N(C)C)oc(=O)c2C#N)CC1	/	/	/	-3.6
CC(=O)Nc1c2c(nn1-c1ccc(C)cc1C)CSC2	2.1	-2.2	104.4	11.5
O=C(Nc1ccccc1)C1Cc2ccccc2CN1C(=O)c1ccco1 (stereo not given)	/	/	/	-2.0
SMILES	ERb coact inh	ERa coact inh	ERa coact pot	EphB4 ephrin blk
O=C(CSc1nnc(-c2ccc(Cl)cc2)o1)N1CCN(c2ccccc2)CC1	54.0*	73.2*[fluorescence artefact?]	50.4	/
CO/N=C/NC(=O)c1c(OC)ccnc1Oc1cccc(C(F)(F)F)c1	/	/	/	6.3
C=C(C)C(=O)Nc1ccc(OC(F)(F)C(F)F)c(NC(=O)C(=C)C)c1	-14.0	-37.9	209.9*	2.7
Cc1cc(NC(=O)c2c(F)cccc2Cl)n(-c2nc3ccccc3[nH]2)n1	51.8*	1.7	105.5	2.5
CCOC(=O)c1ccccc1NC1CC(=O)N(c2ccccc2C)C1=O (stereo not given)	-1.9	1.4	112.7	12.5
CC(C)Cn1c(N)c(C(=O)CSc2nnnn2C)c(=O)n(C)c1=O	-6.2	5.9	111.3	1.7
O=C(CSc1nc2ccc([N+](=O)[O-])cc2[nH]1)c1ccc2ccccc2c1	/	/	/	-1.6
O=C(Cn1c(=O)oc2cc(S(=O)(=O)N3CCCCCC3)ccc21)NC1CCCCC1	38.3	31.8	348.5*	/
O=C(Nc1ccc2snnc2c1)N1CCN(c2ccccc2)CC1	-42.3	-21.1	626.9*[fluorescence artefact?]	7.9
CCCn1cnc2c(c1=O)c1nc3ccccc3nc1n2CCC1=CCCCC1	7.6	1.6	105.3	-4.2
Cc1ccnc(NC(=O)c2ccc(N3C(=O)CCC3=O)cc2)c1	22.1	21.0	224.3*	10.9
COc1ccc(C(=O)Nc2ccc3c(c2)Cc2ccccc2-3)cc1	/	/	/	9.2
CCOC(=O)C1=C(c2ccccc2)OC(N)=C(C#N)C1c1cccs1 (stereo not given)	/	/	/	2.0
Cc1cc(C)nc(N2CCCC(C(=O)NCc3ccccc3)C2)n1 (stereo not given)	12.1	-6.0	115.0	28.9*
Cc1cc(NC(=O)c2ccc(Cn3nc(C)c(Br)c3C)o2)no1	9.1	10.5	101.5	6.6
O=C(Nc1ccc(-c2nc3ncccc3o2)cc1)c1ccco1	36.3	34.4	82.6	6.3
CC1=C(C(=O)OCc2ccccc2)C(c2cccnc2)c2c(n(C)c(=O)n(C)c2=O)N1 (stereo not given)	/	/	/	-9.2
Brc1ccc2[nH]c3c(N4CCc5ccccc5C4)ncnc3c2c1	2.9	13.1	494.5*[fluorescence artefact?]	-2.2
CCOc1ccccc1NC(=O)N1CCC(NC(=O)c2cccc(C)c2)CC1	64.5*[fluorescence artefact?]	62.6*[fluorescence artefact?]	108.4	3.5
CSc1nnc2c3cc(F)ccc3n(Cc3ccccc3)c2n1	19.3	15.5	336.3*	/
C=CCn1c(SCC(=O)c2ccc(OC)cc2)nnc1C(C)NC(=O)c1cccs1 (stereo not given)	-13.3	7.3	102.2	2.2
CCCCc1c(C)nn(-c2nnc3c4ccccc4n(CC)c3n2)c1C	30.8	51.9*[fluorescence artefact?]	141.5	4.5
CC(=O)c1ccc(-n2nnnc2SCC(=O)N2CCc3ccccc3C2)cc1	1.3	-0.6	106.2	18.4*
CCCOc1nc2c(c(=O)n(C)c(=O)n2C)n1Cc1cccc2ccccc12	-3.0	3.0	97.2	-0.7
O=C(c1ccco1)N1CCN(c2nnc(-c3ccccc3)c3ccccc23)CC1	-5.1	3.8	84.5	0.1
SMILES	ERb coact inh	ERa coact inh	ERa coact pot	EphB4 ephrin blk
COC(=O)CSc1nc2cc(OC)ccc2cc1C#N	-1.6	21.5	128.6	-11.2
O=C(Nc1nnc(-c2ccc3c(c2)OCCO3)o1)c1ccc(Cc2ccccc2)cc1	64.5*[fluorescence artefact?]	45.5	350.9*[fluorescence artefact?]	3.2
CCCCNS(=O)(=O)c1ccc2nc(SCC(=O)c3ccc(C#N)cc3)[nH]c2c1	6.5	6.8	279.3*	/
Cc1nc(Oc2cccc(Cl)c2)c2oc3ccccc3c2n1	74.4*[fluorescence artefact?]	1.1	93.2	5.2
Cc1cc(SCC(=O)c2cc3ccccc3o2)nc2ccccc12	-0.9	2.3	228.0*[fluorescence artefact?]	-1.8
COc1cccc(-c2nnc(NC(=O)Cc3cccs3)s2)c1	50.0	63.1*	129.3	2.4
N#Cc1cc2ccccc2nc1SCC(=O)Nc1ccccc1N1CCOCC1	/	/	/	0.8
CC(=O)NC12CC3CC(C1)CC(C(=O)OCC(=O)Nc1ncc(Cl)c(C)c1Cl)(C3)C2	59.6*	74.1*[fluorescence artefact?]	49.0	/
CCOC(=O)C1CCN(S(=O)(=O)Cc2ccccc2)C1=O (stereo not given)	68.2*[fluorescence artefact?]	-8.1	116.2	15.4*
